Laboratory results taken from PubChem BioAssay AID1159580 (chemical genetic matrix, 2015).
“And” between values parts separate entries of the source, which are not always exact repeats. Identical values can stand only once. Among all 5,500 compounds or so, about 2,000 (36%) were called active. Roughly 18% stayed inconclusive and do not appear here. Cut-off read from the data, not from the text of the source: active = normalized growth mostly below about 0.91 (no sharp cut-off); inconclusive = no clear call, values can overlap the other calls; inactive = mostly above about 0.92. The list shows a part of the results.

Assay: chemical genetic growth profiling, strain panel (AID 1159580);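 note: tested at 20 µM; growth read once vehicle control cultures reached saturation at 30 °C; 1 = growth at the plate median or of vehicle wells; lower values mean less growth of the strain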
Settings: S. cerevisiae deletion strains, growth OD

Measured: normalized growth

CC1=C(C(=O)O)N2C(=O)[C@@H](NC(=O)[C@@H](N)c3ccc(O)cc3)[C@H]2SC1
inactive: locus YAL013W, strain DEP1, hits give low values 0.993 | locus YAL021C, strain ccr4, hits give low values 1.02 | locus YAL026C, strain drs2, hits give low values 1.04 | locus YAL030W, strain snc1, hits give low values 1.03 | locus YBL061C, strain skt5, hits give low values 1.03 | locus YBR009C, strain hhf1, hits give low values 1.03 | locus YBR021W, strain FUR4, hits give low values 1.01 | locus YBR023C, strain chs3, hits give low values 1.06 | locus YBR171W, strain sec66, hits give low values 1.03 | locus YBR229C, strain ROT2, hits give low values 0.958 | locus YBR231C, strain swc5, hits give low values 1.04 | locus YBR279W, strain paf1, hits give low values 1.02 | locus YCL011C, strain gbp2, hits give low values 1.01 | locus YCL016C, strain dcc1, hits give low values 1.03 | locus YCL029C, strain bik1, hits give low values 0.984 | locus YCL061C, strain MRC1, hits give low values 1.04 | locus YCL069W, strain vba3, hits give low values 1.03 | locus YCR088W, strain abp1, hits give low values 1.02 | locus YDL005C, strain med2, hits give low values 1.03 | locus YDL035C, strain GPR1, hits give low values 0.956 | locus YDL040C, strain nat1, hits give low values 1.02 | locus YDL074C, strain BRE1, hits give low values 1.01 | locus YDL101C, strain DUN1, hits give low values 0.99 | locus YDL185W, strain tfp1, hits give low values 0.953 | locus YDL192W, strain arf1, hits give low values 0.971 | locus YDR001C, strain nth1, hits give low values 1.04 | locus YDR069C, strain doa4, hits give low values 1.05 | locus YDR101C, strain arx1, hits give low values 0.965 | locus YDR137W, strain rgp1, hits give low values 1.03 | locus YDR150W, strain NUM1, hits give low values 0.985 | locus YDR159W, strain sac3, hits give low values 1.04 | locus YDR162C, strain NBP2, hits give low values 0.967 | locus YDR195W, strain ref2 1 | locus YDR297W, strain sur2, hits give low values 1.03 | locus YDR318W, strain mcm21, hits give low values 0.994 | locus YDR334W, strain swr1, hits give low values 1.03 | locus YDR335W, strain msn5, hits give low values 1.02 | locus YDR388W, hits give low values 0.979 | locus YDR392W, strain spt3, hits give low values 1.05 | locus YDR502C, strain sam2, hits give low values 0.984 | locus YEL003W, strain gim4, hits give low values 1.03 | locus YEL037C, strain rad23, hits give low values 1.03 | locus YEL061C, strain CIN8 (second series), hits give low values 1.04 | locus YEL061C, strain CIN8, hits give low values 0.988 | locus YER015W, strain faa2, hits give low values 1.01 | locus YER016W, strain bim1, hits give low values 1.02 | locus YER110C, hits give low values 0.973 | locus YER111C, strain swi4, hits give low values 1.03 | locus YER155C, strain BEM2 (second series), hits give low values 1.07 | locus YER155C, strain BEM2, hits give low values 0.995 | locus YER167W, strain BCK2, hits give low values 0.995 | locus YFR010W, strain ubp6, hits give low values 1.06 | locus YGL078C, strain dbp3, hits give low values 1 | locus YGL086W, strain mad1, hits give low values 0.982 | locus YGL167C, strain pmr1, hits give low values 1.03 | locus YGL173C, strain kem1, hits give low values 1.04 | locus YGL227W, strain vid30, hits give low values 1.03 | locus YGL240W, strain doc1, hits give low values 1.03 | locus YGL248W, strain PDE1, hits give low values 1.01 | locus YGL253W, strain hxk2, hits give low values 1.02 | locus YGR135W, strain pre9, hits give low values 1.03 | locus YGR229C, strain SMI1, hits give low values 0.978 | locus YGR252W, strain gcn5, hits give low values 0.999 | locus YHR013C, strain ard1, hits give low values 1.06 | locus YHR027C, strain rpn1, hits give low values 1.02 | locus YHR030C, strain SLT2, hits give low values 0.986 and 0.97 | locus YHR079C, strain IRE1 (second series), hits give low values 0.985 | locus YHR079C, strain IRE1, hits give low values 0.99 | locus YHR094C, strain hxt1, hits give low values 0.983 | locus YHR129C, strain ARP1, hits give low values 0.987 | locus YHR142W, strain chs7, hits give low values 1.04 | locus YHR200W, strain rpn10, hits give low values 0.967 | locus YIL066C, strain RNR3, hits give low values 0.98 | locus YIL073C, strain SPO22, hits give low values 0.981 | locus YIL125W, strain kgd1, hits give low values 0.988 | locus YIR030C, strain dcg1, hits give low values 0.982 | locus YJL092W, strain hpr5, hits give low values 1.04 | locus YJL095W, strain BCK1 (second series), hits give low values 1.02 | locus YJL095W, strain BCK1, hits give low values 1.05 and 0.976 | locus YJL115W, strain asf1, hits give low values 1.04 | locus YJL129C, strain trk1, hits give low values 1.04 | locus YJL134W, strain LCB3, hits give low values 0.983 | locus YJL154C, strain vps35, hits give low values 1.01 | locus YJL164C, strain tpk1, hits give low values 1.03 | locus YJL166W, strain qcr8, hits give low values 1.03 | locus YJL168C, strain set2, hits give low values 0.982 | locus YJL187C, strain SWE1 (second series), hits give low values 1 | locus YJR043C, strain POL32, hits give low values 0.97 | locus YJR066W, strain TOR1, hits give low values 0.979 | locus YKL009W, strain mrt4, hits give low values 1.05 | locus YKL068W, hits give low values 0.978 | locus YKL085W, strain MDH1 (second series), hits give low values 0.991 | locus YKL085W, strain MDH1, hits give low values 0.991 | locus YKL160W, strain elf1, hits give low values 1.02 | locus YKR001C, strain vps1, hits give low values 0.993 | locus YKR026C, strain gcn3, hits give low values 0.999 | locus YKR091W, strain srl3, hits give low values 1.03 | locus YLL001W, strain dnm1, hits give low values 1.04 | locus YLL026W, hits give low values 1.03 | locus YLL041C, strain sdh2, hits give low values 1.03 | locus YLR027C, strain aat2, hits give low values 1.03 | locus YLR039C, strain RIC1, hits give low values 0.992 | locus YLR058C, strain SHM2, hits give low values 0.988 | locus YLR102C, strain apc9, hits give low values 0.985 | locus YLR113W, strain HOG1, hits give low values 0.932 | locus YLR221C, strain rsa3, hits give low values 1.04 | locus YLR258W, strain gsy2, hits give low values 1.02 | locus YLR262C, strain YPT6 (second series), hits give low values 1.07 | locus YLR262C, strain YPT6, hits give low values 0.941 | locus YLR268W, strain sec22, hits give low values 0.977 | locus YLR320W, strain mms22, hits give low values 1.03 | locus YLR330W, strain CHS5, hits give low values 0.988 | locus YLR342W, strain FKS1 (second series), hits give low values 0.979 | locus YLR342W, strain FKS1, hits give low values 1.03 | locus YLR357W, strain rsc2, hits give low values 1.04 | locus YLR370C, strain arc18, hits give low values 1.02 | locus YLR371W, strain rom2, hits give low values 0.968 | locus YLR384C, strain iki3, hits give low values 1.03 | locus YLR418C, strain cdc73, hits give low values 1.02 | locus YML016C, strain PPZ1, hits give low values 0.99 | locus YML032C, strain rad52, hits give low values 0.984 | locus YML120C, strain ndi1, hits give low values 1.03 | locus YML124C, strain tub3, hits give low values 0.981 | locus YMR058W, strain fet3, hits give low values 1 | locus YMR078C, strain ctf18, hits give low values 0.982 | locus YMR125W, strain sto1, hits give low values 1.04 | locus YMR129W, hits give low values 1.03 | locus YMR205C, strain PFK2, hits give low values 1.03 | locus YMR223W, strain ubp8, hits give low values 1.01 | locus YMR231W, strain pep5, hits give low values 1.02 | locus YMR263W, strain SAP30, hits give low values 0.996 | locus YMR307W, strain GAS1, hits give low values 0.967 | locus YNL067W, strain RPL9B, hits give low values 1 | locus YNL071W, strain lat1, hits give low values 1.02 | locus YNL128W, strain TEP1, hits give low values 0.983 | locus YNL183C, strain NPR1, hits give low values 0.929 | locus YNL209W, strain ssb2, hits give low values 1.01 | locus YNL233W, strain BNI4, hits give low values 1.02 | locus YNL248C, strain rpa49, hits give low values 1.04 | locus YNL250W, strain rad50, hits give low values 0.984 | locus YNL271C, strain bni1, hits give low values 0.984 | locus YNL298W, strain CLA4, hits give low values 0.981 | locus YNL307C, strain MCK1, hits give low values 0.983 | locus YNL322C, strain KRE1 (second series), hits give low values 1.03 | locus YNL322C, strain KRE1, hits give low values 0.998 | locus YNR049C, strain mso1, hits give low values 1.03 | locus YNR052C, strain pop2, hits give low values 0.982 | locus YOL006C, strain TOP1, hits give low values 1.1 | locus YOL012C, strain htz1 0.974 | locus YOL147C, strain pex11, hits give low values 0.994 | locus YOR001W, strain rrp6, hits give low values 1.06 | locus YOR061W, strain CKA2, hits give low values 0.968 | locus YOR069W, strain VPS5, hits give low values 0.987 | locus YOR070C, strain gyp1, hits give low values 1.02 | locus YOR080W, strain dia2, hits give low values 1.03 | locus YOR083W, strain WHI5, hits give low values 1.03 | locus YOR106W, strain vam3, hits give low values 1.03 | locus YOR136W, strain idh2, hits give low values 0.978 | locus YOR144C, strain elg1, hits give low values 0.981 | locus YOR184W, strain ser1, hits give low values 0.988 | locus YOR231W, strain MKK1, hits give low values 0.966 | locus YOR265W, strain rbl2, hits give low values 1.02 | locus YOR270C, strain vph1, hits give low values 1.04 | locus YOR290C, strain snf2, hits give low values 1.03 | locus YOR316C, strain cot1, hits give low values 0.957 | locus YPL051W, strain arl3, hits give low values 1.04 | locus YPL078C, strain atp4, hits give low values 1.05 | locus YPL106C, strain sse1, hits give low values 1.02 | locus YPL240C, strain hsp82, hits give low values 1.02 | locus YPL241C, strain CIN2, hits give low values 0.989 | locus YPL256C, strain CLN2, hits give low values 0.976 | locus YPR119W, strain clb2, hits give low values 0.972 | locus YPR141C, strain kar3, hits give low values 0.958 | locus YPR163C, strain tif3, hits give low values 0.981 | locus YPR167C, strain met16, hits give low values 0.989 | strain wtn01, hits give low values 0.987
